# Test system: H1 OCT4-GFP hESC
# Assay: survival Z score in repeat assay, Calcein AM perimeter-filtered objects (vs plate mean) (Z score (SD)); higher = more surviving cells, active = 3 or more
# Conditions: 10 µM, 2 days, cells per well: 1500, rescreen
# Method: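 Top perimeter-filtered hits were cherry-picked and rescreened in the same Calcein AM assay (H1 OCT4-GFP hESCs, 1500 cells/well, 10 µM, 2 days, objects with perimeter ≥100 µm). Results are per-plate Z scores; a hit is Z ≥3.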
row,Structure (SMILES),survival Z score in repeat assay
1,O=S(=O)(c1cccc2cnccc12)N1CCCNCC1,4.63 (active)
2,CC(N/C(=N\C#N)Nc1ccncc1)C(C)(C)C (configuration not stated) [Pinacidil],0.345 (inactive)
